The results in this text go back to the antibiotic and cytotoxicity screens of Wong et al. (2023).

Molecules are shown by their SMILES. Hit rate of the full screen: of about 39,000 compounds, about 3,300 (8.5%) were called active. This excerpt belongs to a sample that is enriched for actives.

The assay deals with HepG2. Nature of the assay: cytotoxicity call (relative viability < 0.9). Particulars: 10 µM.
With `C[C@H](CO)N1C[C@H](C)[C@H](CN(C)C(=O)CN2CCOCC2)Oc2ncc(C3=CCCCC3)cc2C1=O`, the cytotoxicity call was “inactive”.
For `C[C@H]1CN([C@@H](C)CO)C(=O)Cc2cc(NC(=O)CCC(F)(F)F)ccc2O[C@H]1CN(C)Cc1ccc(Oc2ccccc2)cc1` the value was “inactive”; for `C[C@@H]1CCCCO[C@H](CN(C)S(=O)(=O)c2ccc(Cl)cc2)[C@H](C)CN([C@@H](C)CO)C(=O)c2cc(NC(=O)Nc3ccc(F)cc3)ccc2O1`, “inactive”; for `C[C@@H]1CN([C@H](C)CO)C(=O)c2cc(NC(=O)Nc3ccc(C(F)(F)F)cc3)ccc2O[C@H]1CN(C)C(=O)Nc1cccc2ccccc12`, “active”.
For `C[C@H](CO)N1C[C@H](C)[C@H](CN(C)Cc2ccc(C(F)(F)F)cc2)OCCCC[C@H](C)Oc2ccc(NS(=O)(=O)c3ccccc3)cc2C1=O` the value was “active”.
For `Cc1ccc(S(=O)(=O)Nc2ccc3c(c2)C(=O)N([C@@H](C)CO)C[C@@H](C)[C@@H](CN(C)C(=O)C2CCCCC2)OCCCC[C@H](C)O3)cc1` the value was “inactive”; for `C[C@@H]1CN([C@@H](C)CO)C(=O)c2cccc(NC(=O)Nc3ccccc3)c2O[C@@H]1CN(C)C(=O)Nc1ccc(C(F)(F)F)cc1`, “inactive”.
Turning to `COc1ccc(NC(=O)Nc2ccc3c(c2)C(=O)N([C@@H](C)CO)C[C@@H](C)[C@@H](CN(C)Cc2ccc4c(c2)OCO4)OCCCC[C@@H](C)O3)cc1`, the cytotoxicity call was “inactive”.
On to `CO[C@@H]1CN(C)C(=O)c2cc(NC(=O)c3cnccn3)ccc2OC[C@@H](C)N(CCC(F)(F)F)C[C@H]1C`, for which the cytotoxicity call was “inactive”.
With `C[C@@H]1CN([C@H](C)CO)C(=O)Cc2cc(NC(=O)CCN3CCOCC3)ccc2O[C@@H]1CN(C)S(=O)(=O)c1ccccc1`, the cytotoxicity call was “inactive”.
Turning to `Clc1ccc(CON=C(Cn2ccnc2)c2ccc(Cl)cc2Cl)c(Cl)c1.O=[N+]([O-])O`, the cytotoxicity call is “inactive”.
The entry for `O=C(O)CCCN1C(=O)c2cccc3cccc(c23)C1=O` is “inactive”.
On to `C[C@H]1CN([C@@H](C)CO)C(=O)c2cc(NS(=O)(=O)c3ccccc3)ccc2O[C@@H]1CN(C)C(=O)Nc1cccc2ccccc12`, for which the cytotoxicity call is “inactive”.
Take `CS(=O)(=O)N1CCOC[C@]2(CN(C(=O)c3ccc[nH]3)CCO2)C1`: the cytotoxicity call was “inactive”.
The entry for `CN1CCN(C(=O)C[C@H]2C=C[C@H](NS(=O)(=O)c3cccc(F)c3)[C@@H](CO)O2)CC1` is “inactive”; for `COc1ccc([Si](C)(C)[C@H]2[C@H](CCO)O[C@@]3(C(=O)N(Cc4ccc(N(C=O)c5ccccc5)cc4)c4ccccc43)[C@@H]2C)cc1` it is “active”; for `CC(C)CC#Cc1ccc2c(c1)O[C@@H](CN(C)S(=O)(=O)c1ccc(F)cc1)[C@H](C)CN([C@H](C)CO)S2(=O)=O` it is “inactive”.
As to `COc1ccc2c3c([nH]c2c1)[C@H](CO)N(Cc1ccc(cc1)Cl)C[C@]13CCN(CC1)Cc1nccs1`, the cytotoxicity call was “inactive”.
The entry for `C[C@H](CO)N1C[C@H](C)[C@H](CN(C)C(=O)Nc2ccc(C(F)(F)F)cc2)Oc2ccc(NC(=O)Nc3ccccc3)cc2CC1=O` is “inactive”.
